This note sets out measurements from PubChem BioAssay (NCI).

The panel holds about 83,000 compounds, 20% with a hit somewhere; the sample as a whole holds those more often.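 Cells were grown in 96-well plates and exposed to the test compound at a single concentration for 48 hours; results are reported as percent growth, with values below 10 considered active.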 Unmarked numbers belong to inactive results. Calls of active or inactive are those of the source.

Holding throughout (assay): NCI-60 one-dose screen, 48 h (100 = growth as untreated, 0 = no growth, -100 = all killed)
What all share (conditions): 10 µM unless noted

Experiment [1] has as its system EKVX NSCLC.
The test system of experiment [2] is SN12C renal.
In experiment [3] the test system is UO-31 renal.
In experiment [4] the test system is TK-10 renal.
The subject of experiment [5] is ACHN renal.
The test system of experiment [6] is CAKI-1 renal.
Experiment [7] deals with A498 renal.
In experiment [8] the test system is CCRF-CEM leukemia.
Experiment [9] deals with MOLT-4 leukemia.
The subject of experiment [10] is SR leukemia.
The subject of experiment [11] is RPMI-8226 leukemia.
For experiment [12], the system named is OVCAR-8 ovarian.
For experiment [13], the system named is OVCAR-5 ovarian.
Experiment [14] relates to OVCAR-4 ovarian.
Experiment [15] deals with SK-OV-3 ovarian.
Experiment [16] concerns IGROV1 ovarian.
For experiment [17], the system named is NCI/ADR-RES ovarian.
Experiment [18] concerns T-47D breast.
Experiment [19] has as its system OVCAR-3 ovarian.
Experiment [20] relates to HS 578T breast.

For `CS(=O)(=O)c1ccc(-c2nc3ccccn3c2C=Nc2ccc(Cl)cc2)cc1`, the growth was 100% in experiment [1]; 81.6% in experiment [2]; 61.4% in experiment [3]; 110% in [4]; 49.4% in experiment [5]; 42.9% in [6]. Moreover, the growth in experiment [7] was 79.1%; in experiment [8], 61.8%; in experiment [9], 64.9%; in experiment [10], 96.8%; in experiment [11], 77.1%; in experiment [12], 86.3%. The growth is 83.6% in [13]; 88.2% in experiment [14]; 96.9% in experiment [15]; 78.4% in experiment [16]; 62.3% in experiment [17]; 65.4% in [18].

As to `O=C(CSc1nc2sc3c(c2c(=O)n1-c1ccc(Cl)cc1)CCCC3)N/N=C/c1ccc(F)cc1`, the growth in [1] was 90.3%; in experiment [2], 97.1%; in experiment [3], 83.2%; in [4] it was 125%; in experiment [5], 108%; in experiment [6], 98%. The growth in [7] is 96.8%; in experiment [8], 65.9%; in experiment [9] it was 69.3%; in experiment [10], 39.6%; in [11] it was 97.2%; in experiment [12] it was 96.7%. The growth is 106% in [13]; 89.8% in experiment [14]; 116% in experiment [15]; 104% in experiment [16]; 133% in [19]; 104% in experiment [17]. Also, the growth in [18] is 109%.

With `COc1ccc(-c2nc3ccc(-c4nnc(SCC(=O)Nc5ccc(C(C)=O)cc5)o4)cc3[nH]2)cc1`, the growth was 99.2% in [1]; 113% in experiment [2]; 94.1% in experiment [3]; 116% in experiment [4]; 102% in experiment [5]; 101% in experiment [6]. The growth in experiment [7] is 110%; in experiment [8] it was 100%; in experiment [9], 87.8%; in experiment [10] it was 89.5%; in experiment [11] it was 97.1%; in experiment [12] it was 108%. In addition, the growth is 107% in experiment [13]; 109% in experiment [14]; 118% in experiment [15]; 107% in [16]; 138% in experiment [19]; 118% in experiment [17]. In addition, in experiment [18], the growth is 105%.

Turning to `Cc1cccc(/C=C/c2nn3c(-c4ccco4)nnc3s2)c1`, the growth in [1] is 81.3%; in experiment [2], 94.8%; in [3] it was 83.7%; in experiment [4], 101%; in experiment [5] it was 102%; in experiment [6] it was 91.4%. The growth is 77.5% in [7]; 99.4% in experiment [8]; 104% in experiment [9]; 79% in experiment [10]; 100% in [11]; 100% in experiment [12]. The growth was 98.2% in experiment [13]; 98.7% in experiment [14]; 114% in [15]; 98.6% in experiment [16]; 110% in experiment [19]; 106% in experiment [20]. The growth was 91.6% in [17] and 89.2% in experiment [18].

Regarding `C/C(=N/NC(N)=S)c1ccc(Nc2nc(SCC(C)C)nc(-c3ccc(F)cc3)c2C#N)cc1`, the growth in experiment [1] is -0.0417% (active); in [2] it was 12.7%; in [3], 0.28% (active); in experiment [4], 8.09% (active); in [5], 12.5%; in [6] it was -9.45% (active). For the same molecule, the growth in [7] is 15.9%; in experiment [8] it was 51.7%; in experiment [9], 44.4%; in [10] it was 42.8%; in experiment [11], 34.2%; in [12] it was -3.63% (active). Further, the growth in experiment [13] was 29.2%; in [14] it was 26.5%; in experiment [15], 28.9%; in experiment [16], 21.2%; in [19], -19.5% (active); in experiment [20], 4% (active). For the same molecule, the values for the growth in [17] and in experiment [18] were -14.6% (active) and 21.6%, respectively.

`O=C1Nc2ccccc2Oc2ccc(S(=O)(=O)CC3CO3)cc21` (configuration not stated): the growth in experiment [1] was 75.2%; in experiment [2] it was 71.5%; in [3], 65.9%; in experiment [4] it was 91.6%; in experiment [5], 46.4%; in experiment [6], 44.1%. Moreover, the growth is 102% in experiment [7]; 25.7% in experiment [8]; 42.8% in experiment [9]; 0.309% (active) in [10]; 44.9% in [11]; 64.3% in [12]. Besides, the growth in experiment [13] was 85.5%; in experiment [14], 70.1%; in [15], 122%; in experiment [16] it was 62.3%; in experiment [17] it was 98.2%; in experiment [18], 47.5%.

As for `COc1ccc(NC2=CC(=O)C(C)=C(C)C2=O)cc1`, the growth in experiment [1] is 78.8%; in experiment [2], 86.4%; in [3], 81.2%; in experiment [4], 156%; in experiment [5] it was 96.1%; in [6] it was 93.5%. Also, the growth in experiment [7] was 84.4%; in experiment [8], 70.1%; in [9], 75.6%; in experiment [10] it was 82.3%; in experiment [11], 73.3%; in experiment [12] it was 79.1%. The growth was 109% in [13]; 43.8% in experiment [14]; 89.3% in [16]; 9.94% (active) in [19]; 110% in [20]; 67.5% in [18].
